# Assay results from PubChem BioAssay.
# Where “and” joins values, the source holds several entries; their conditions need not be identical. Equal values may be shown once. Where a structure was tested more than once in an assay, its records may differ in their call. Calls of active or inactive are those of the source.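 The calls were made as follows, unless noted: active = thallium flux through the channel raised or lowered by more than 3 SD from vehicle-only wells, actives on both sides; inactive = the rest.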
# Key:
# [1] = stimulators of nuclear beta-catenin in C2C12, primary screen, imaging, WNT3A-conditioned medium, mouse C2C12, NPC library (AID 1117326; in the data active = nuclear beta-catenin stimulation mostly above about 4.2%, no sharp cut-off; inactive = mostly below about 10%); conditions: stronger effect = higher value
# [2] = stimulators of insulin release from INS-1E, primary screen, cell-based, 5 mM glucose, NPC library (AID 1117329;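 active = compound raises insulin release from rat beta cells at 5 mM glucose, no numeric limit stated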); conditions: rat INS-1E insulin secretion, at 10 µM, stronger effect = higher value
# [3] = growth inhibition of GSK3B-pretreated HCT116 cells – cell-based, CellTiter-Glo, 0.2 to 20 µM (AID 1117336;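 active = compounds lowering colon cancer cell viability after pretreatment blocking the GSK3B kinase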); conditions: HCT116 viability after GSK3B inhibitor, at 20 µM, stronger effect = higher value
# [4] = inhibition of endothelial tube formation, primary screen, imaging, VEGF stimulated, CD31 staining, tube area, NPC library (AID 1117340;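 active = compound that reduces growth-factor-driven endothelial tube area in a mixed cell culture, no cutoff stated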); conditions: VEGF-stimulated ADSC/ECFC co-culture, at 10 µM, stronger effect = higher value
# [5] = glucagon-like peptide 1 release enhancers, primary assay, NCI-H716 cell line, NPC library (AID 1117341;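 active = compound raises GLP1 secretion from the human gut endocrine cells, with no numeric limit stated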); conditions: NCI-H716 cells, at 10 µM, stronger effect = higher value
# [6] = HCT116 colon cancer cell growth inhibition, primary screen, CellTiter-Glo luminescence, NPC library (AID 1117342;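 active = compounds that lower survival of HCT116 colon cancer cells in the luminescence readout, no numeric limit stated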); conditions: at 20 µM (top of the series)
# [7] = CellTiter-Glo luminescent readout of SW480 viability loss, NPC library primary (AID 1117343;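 active = compounds that lower viability of the colon cancer cells in the luminescence readout, with no numeric limit stated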); conditions: CellTiter-Glo luminescence; at 20 µM (top of the series)
# [8] = decreased DLD-1 cellular survival, CellTiter-Glo luminescent readout, NPC compound collection, primary HTS (AID 1117346;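 active = compounds that lower survival of DLD-1 colon cancer cells in the luminescence readout, no cutoff given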); conditions: DLD-1 viability, CellTiter-Glo luminescence; at 20 µM (top of the series)
# [9] = target: 6-phosphogluconate dehydrogenase, decarboxylating (Homo sapiens) (UniProt P52209); assay: 6PGD enzyme inhibitors, primary screen, biochemical, human, recombinant enzyme, NADPH absorbance (AID 1159550;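 active = at least 20% inhibition of 6-phosphogluconate dehydrogenase activity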); conditions: recombinant 6PGD, NADPH absorbance 341 nm; at 10 µM; stronger effect = higher value
# Chain of 6-phosphogluconate dehydrogenase, decarboxylating (Homo sapiens) (P52209 whole entry, looked up): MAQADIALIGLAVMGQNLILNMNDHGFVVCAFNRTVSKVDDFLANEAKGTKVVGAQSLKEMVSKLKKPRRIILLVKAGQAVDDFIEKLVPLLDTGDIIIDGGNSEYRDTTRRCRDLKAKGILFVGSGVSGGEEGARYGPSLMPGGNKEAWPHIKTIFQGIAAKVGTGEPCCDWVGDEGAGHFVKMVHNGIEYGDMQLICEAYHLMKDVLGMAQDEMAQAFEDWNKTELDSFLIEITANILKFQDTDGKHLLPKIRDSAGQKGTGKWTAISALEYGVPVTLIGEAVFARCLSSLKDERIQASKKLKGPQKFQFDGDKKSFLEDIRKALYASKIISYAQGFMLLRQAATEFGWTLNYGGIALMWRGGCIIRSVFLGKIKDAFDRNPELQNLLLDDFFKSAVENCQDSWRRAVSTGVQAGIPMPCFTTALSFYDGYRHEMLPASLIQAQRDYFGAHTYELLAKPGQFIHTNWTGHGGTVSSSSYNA
# [10] = modulation of C. elegans fzo-1 (AID 1259413; call rule not given here;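 also: fzo-1 mutant C. elegans worms in liquid wells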); conditions: C. elegans fzo-1 modulator screen, mean read-out; stronger effect = higher value
# [11] = differential killing of epithelial or mesenchymal cells, primary screen, imaging, PC-3E GFP, TEM4-18 mCherry, co-culture (AID 1345086;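 active = compounds killing one labelled cell type while sparing the other, by normalised counts and ratio limits, not self-fluorescent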;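 as to all read-outs here: cells exposed to compound for 72 h before imaging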;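 as to red/green cell ratio (normalised): normalised mesenchymal count divided by normalised epithelial count so high means epithelial killing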); conditions: imaging cell counts, at 1 µM; for red/green cell ratio (normalised): actives lie on both sides, counts scaled to control wells, 1 = unselective
# [12] = survival rescue of mitochondrial mutant cells in low glucose, primary screen, MELAS cybrids, Rieske KO mouse fibroblasts, CellTiter-Glo (AID 1508586;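 active = mean z-score across replicates of 1.96 or higher in either the MELAS or the Rieske mutant cell line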;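 also: z relative to plate mean and SD of compound and empty wells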)
# [13] = target: NAD(+) hydrolase SARM1 (Homo sapiens) (UniProt Q6SZW1); assay: SARM1 TIR NADase inhibitors, cell lysate, NAD-Glo luminescence (AID 1508614;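 active = compound whose remaining NAD level is above about 45 nM, limit read from the data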;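 also: higher remaining NAD means stronger inhibition of SARM1 NADase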); conditions: SAM-TIR HEK293T lysate NADase, at 1 µM, stronger effect = higher value
# Chain of NAD(+) hydrolase SARM1 (Homo sapiens) (Q6SZW1 whole entry, looked up, the tested form may be a part): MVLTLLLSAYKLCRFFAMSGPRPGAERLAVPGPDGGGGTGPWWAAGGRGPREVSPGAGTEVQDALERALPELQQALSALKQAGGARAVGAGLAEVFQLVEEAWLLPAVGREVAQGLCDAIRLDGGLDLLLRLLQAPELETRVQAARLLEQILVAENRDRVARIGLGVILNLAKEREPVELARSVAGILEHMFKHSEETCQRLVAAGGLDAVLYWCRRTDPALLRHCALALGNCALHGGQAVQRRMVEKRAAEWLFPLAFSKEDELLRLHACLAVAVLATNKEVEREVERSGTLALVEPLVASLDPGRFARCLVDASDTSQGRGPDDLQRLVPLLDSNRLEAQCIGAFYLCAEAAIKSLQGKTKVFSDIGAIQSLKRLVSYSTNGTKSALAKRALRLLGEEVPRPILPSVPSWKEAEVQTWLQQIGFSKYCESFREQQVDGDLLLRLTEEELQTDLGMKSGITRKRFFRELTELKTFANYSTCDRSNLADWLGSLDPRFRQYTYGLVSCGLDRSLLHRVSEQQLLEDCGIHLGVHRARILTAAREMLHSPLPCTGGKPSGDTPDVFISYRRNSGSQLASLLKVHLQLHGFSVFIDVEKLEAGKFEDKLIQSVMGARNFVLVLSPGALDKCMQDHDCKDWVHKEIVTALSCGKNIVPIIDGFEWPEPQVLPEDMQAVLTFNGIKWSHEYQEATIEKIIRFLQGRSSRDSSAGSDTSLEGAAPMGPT
# [14] = target: Mitogen-activated protein kinase 7 (Homo sapiens) (UniProt Q13164); assay: ERK5 transactivation activators in reporter cells, primary screen, cell-based, HTS (AID 1508626;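 active = luciferase signal above three times the same-plate solvent-only control wells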;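 also: luciferase driven by Gal4-ERK5 fusion binding five Gal4 sites before minimal TATA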); conditions: HeLa Gal4-ERK5 transactivation, 18 h, at 5 µM, stronger effect = higher value
# Chain of Mitogen-activated protein kinase 7 (Homo sapiens) (Q13164 whole entry, looked up, the tested form may be a part): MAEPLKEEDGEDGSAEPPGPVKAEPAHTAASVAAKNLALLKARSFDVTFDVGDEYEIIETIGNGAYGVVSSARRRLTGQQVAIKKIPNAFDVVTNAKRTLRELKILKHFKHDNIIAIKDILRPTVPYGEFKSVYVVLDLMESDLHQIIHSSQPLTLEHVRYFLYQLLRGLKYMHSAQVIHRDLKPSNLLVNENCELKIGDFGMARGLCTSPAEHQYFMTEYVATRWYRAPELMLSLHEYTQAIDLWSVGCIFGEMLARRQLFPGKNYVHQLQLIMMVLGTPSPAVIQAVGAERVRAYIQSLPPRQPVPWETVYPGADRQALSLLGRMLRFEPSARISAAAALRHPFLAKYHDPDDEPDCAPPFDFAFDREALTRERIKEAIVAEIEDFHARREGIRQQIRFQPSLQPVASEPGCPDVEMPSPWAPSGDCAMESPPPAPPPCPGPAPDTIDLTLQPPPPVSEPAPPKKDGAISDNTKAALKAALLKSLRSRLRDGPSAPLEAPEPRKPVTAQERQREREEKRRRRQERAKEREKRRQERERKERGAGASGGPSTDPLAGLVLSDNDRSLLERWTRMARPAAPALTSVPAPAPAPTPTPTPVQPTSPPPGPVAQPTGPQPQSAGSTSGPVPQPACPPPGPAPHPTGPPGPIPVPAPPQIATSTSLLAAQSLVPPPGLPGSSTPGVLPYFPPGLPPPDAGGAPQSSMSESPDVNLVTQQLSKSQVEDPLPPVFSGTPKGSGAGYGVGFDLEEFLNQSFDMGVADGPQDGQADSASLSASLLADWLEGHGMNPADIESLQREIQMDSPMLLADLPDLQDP
# [15] = system: F380Y; assay: modulators of BK channel variants, profiling panel, selectivity assay, cell-based, U2OS BacMam, thallium flux, beta subunits (AID 1259406); conditions: at 30 µM;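 also: initial slope of Thallos dye fluorescence rise after thallium is added; log ratio against the mean of 0.3% DMSO vehicle wells on the same plate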
# [16] = system: F380Y/beta1; assay: as above; conditions: at 30 µM
# [17] = system: F380Y/beta2Delta; assay: as above; conditions: at 30 µM
# [18] = measured here: epithelial PC-3E GFP cell survival
# [19] = measured here: mesenchymal TEM4-18 mCherry cell survival
# [20] = MELAS cybrid survival, CellTiter-Glo 48 h, stronger effect = higher value
# [21] = Rieske KO mouse fibroblast survival, CellTiter-Glo 72 h
structure (smiles),measurement,setting,value
CC(C[N+](C)(C)C)OC(N)=O (stereo not drawn),nuclear beta-catenin stimulation,[1]; at 10 µM,-0.5% (inactive)
same,nuclear beta-catenin stimulation,"[1]; stimulation, at 2 µM",-1.3%
same,insulin secretion stimulation,[2],0.3% (inactive)
same,viability decrease,[3],-5.9% (inactive)
same,tube area decrease,[4],-10% (inactive)
same,GLP1 secretion stimulation,[5],0.5% (inactive)
same,inhibition of viability,[6],-0.4% (inactive)
same,viability decrease (inhibition),[7],-11.8% (inactive)
same,viability decrease (inhibition),[8],-7.3% (inactive)
same,inhibition,[9],-9.2% (inactive)
same,mean signal,[10],276 (inactive)
same,red/green cell ratio (normalised),[11],0.97 (inactive)
same,normalised cell number,[11]; [18],1.15
same,normalised cell number,[11]; [19],1.11
same,z-score,[12]; [20],-0.399 (inactive) and 0.646 (inactive) and 0.598 (inactive)
same,z-score,[12]; [21],0.843 and -0.822 and 0.416
same,remaining NAD,[13],10 nM (inactive)
same,luciferase signal,[14],56 AU (inactive)
same,log fold change Tl+ flux,[15],0.0115 (inactive)
same,log fold change Tl+ flux,[16],0.0306 (inactive)
same,log fold change Tl+ flux,[17],-0.0155 (inactive)
CC12CC3CC(C)(C1)CC(N)(C3)C2,nuclear beta-catenin stimulation,[1]; at 10 µM,2% (inactive)
same,nuclear beta-catenin stimulation,"[1]; stimulation, at 2 µM",1%
same,insulin secretion stimulation,[2],12% (inactive)
same,viability decrease,[3],-2.8% (inactive)
same,tube area decrease,[4],-6.5% (inactive)
same,GLP1 secretion stimulation,[5],2.8% (inactive)
same,inhibition of viability,[6],-5.4% (inactive)
same,viability decrease (inhibition),[7],14.2% (inactive)
same,viability decrease (inhibition),[8],0.65% (inactive)
same,inhibition,[9],7.37% (inactive)
same,mean signal,[10],254 (inactive)
same,red/green cell ratio (normalised),[11],0.87 (inactive)
same,normalised cell number,[11]; [18],1.15
same,normalised cell number,[11]; [19],1
same,z-score,[12]; [20],-0.277 (inactive) and -0.613 (inactive)
same,z-score,[12]; [21],0.678 and -0.28
same,remaining NAD,[13],10 nM (inactive)
same,luciferase signal,[14],40 AU (inactive)
same,log fold change Tl+ flux,[15],0.0112 (inactive)
same,log fold change Tl+ flux,[16],0.0185 (inactive)
same,log fold change Tl+ flux,[17],0.0288 (inactive)
N[C@@H]1CONC1=O,nuclear beta-catenin stimulation,[1]; at 10 µM,0.4% (inactive)
same,nuclear beta-catenin stimulation,"[1]; stimulation, at 2 µM",3.4%
same,insulin secretion stimulation,[2],1.4% (inactive)
same,viability decrease,[3],-9.9% (inactive)
same,tube area decrease,[4],3.2% (inactive)
same,GLP1 secretion stimulation,[5],-0.7% (inactive)
same,inhibition of viability,[6],8.67% (inactive)
same,viability decrease (inhibition),[7],-6.2% (inactive)
same,viability decrease (inhibition),[8],-14.1% (inactive)
same,inhibition,[9],6.28% (inactive)
same,mean signal,[10],211 (inactive)
same,red/green cell ratio (normalised),[11],1.34 (inactive)
same,normalised cell number,[11]; [18],1.27
same,normalised cell number,[11]; [19],1.71
same,z-score,[12]; [20],0.819 (inactive)
same,z-score,[12]; [21],0.724
same,remaining NAD,[13],10 nM (inactive)
same,luciferase signal,[14],64 AU (inactive)
same,log fold change Tl+ flux,[15],0.0411 (inactive) and -0.0245 (inactive)
same,log fold change Tl+ flux,[16],0.0612 (inactive)
same,log fold change Tl+ flux,[17],-0.00859 (inactive) and -0.0479 (inactive)
CCc1cc(C(N)=S)ccn1,nuclear beta-catenin stimulation,[1]; at 10 µM,0.1% (inactive)
same,nuclear beta-catenin stimulation,"[1]; stimulation, at 2 µM",0.5%
same,insulin secretion stimulation,[2],1% (inactive)
same,viability decrease,[3],-19.3% (inactive)
same,tube area decrease,[4],2.7% (inactive)
same,GLP1 secretion stimulation,[5],-4% (inactive)
same,inhibition of viability,[6],-7.9% (inactive)
same,viability decrease (inhibition),[7],6.3% (inactive)
same,viability decrease (inhibition),[8],-11% (inactive)
same,inhibition,[9],11% (inactive)
same,mean signal,[10],267 (inactive)
same,red/green cell ratio (normalised),[11],0.96 (inactive)
same,normalised cell number,[11]; [18],1.01
same,normalised cell number,[11]; [19],0.97
same,z-score,[12]; [20],0.0369 (inactive) and 0.0584 (inactive)
same,z-score,[12]; [21],0.0377 and 0.257
same,remaining NAD,[13],10 nM (inactive)
same,luciferase signal,[14],40 AU (inactive)
same,log fold change Tl+ flux,[15],0.0115 (inactive)
same,log fold change Tl+ flux,[16],0.0016 (inactive)
same,log fold change Tl+ flux,[17],-0.0262 (inactive)
NNC(=O)c1ccncc1,nuclear beta-catenin stimulation,[1]; at 10 µM,-1.9% (inactive)
same,nuclear beta-catenin stimulation,"[1]; stimulation, at 2 µM",-1.2%
same,insulin secretion stimulation,[2],-0.1% (inactive)
same,viability decrease,[3],-2.7% (inactive)
same,tube area decrease,[4],-10.4% (inactive)
same,GLP1 secretion stimulation,[5],0.3% (inactive)
same,inhibition of viability,[6],9.9% (inactive)
same,viability decrease (inhibition),[7],10.1% (inactive)
same,viability decrease (inhibition),[8],6.5% (inactive)
same,inhibition,[9],6.29% (inactive)
same,mean signal,[10],247 (inactive)
same,red/green cell ratio (normalised),[11],1.18 (inactive)
same,normalised cell number,[11]; [18],1.01
same,normalised cell number,[11]; [19],1.19
same,z-score,[12]; [20],-0.127 (inactive) and -0.162 (inactive) and -0.645 (inactive)
same,z-score,[12]; [21],0.295 and -0.273 and 1.51
same,remaining NAD,[13],10 nM (inactive)
same,luciferase signal,[14],36 AU (inactive)
same,log fold change Tl+ flux,[15],0.00909 (inactive)
same,log fold change Tl+ flux,[16],0.0138 (inactive)
same,log fold change Tl+ flux,[17],0.00988 (inactive)
CN=C(NC#N)NCCSCc1nc[nH]c1C,nuclear beta-catenin stimulation,[1]; at 10 µM,0.2% (inactive)
same,nuclear beta-catenin stimulation,"[1]; stimulation, at 2 µM",-1.1%
same,insulin secretion stimulation,[2],1.3% (inactive)
same,viability decrease,[3],10.8% (inactive)
same,tube area decrease,[4],-5.8% (inactive)
same,GLP1 secretion stimulation,[5],-0.3% (inactive)
same,inhibition of viability,[6],8.17% (inactive)
same,viability decrease (inhibition),[7],36.9% (inactive)
same,viability decrease (inhibition),[8],1.2% (inactive)
same,inhibition,[9],-10.7% (inactive)
same,mean signal,[10],239 (inactive)
same,red/green cell ratio (normalised),[11],1.04 (inactive)
same,normalised cell number,[11]; [18],1.01
same,normalised cell number,[11]; [19],1.05
same,z-score,[12]; [20],-0.132 (inactive) and 0.533 (inactive) and -0.0775 (inactive)
same,z-score,[12]; [21],-0.116 and -0.0466 and 0.0997
same,remaining NAD,[13],10 nM (inactive)
same,luciferase signal,[14],44 AU (inactive)
same,log fold change Tl+ flux,[15],0.0123 (inactive)
same,log fold change Tl+ flux,[16],0.0381 (inactive)
same,log fold change Tl+ flux,[17],-0.0232 (inactive)
NCCc1ccc(O)c(O)c1,nuclear beta-catenin stimulation,[1]; at 10 µM,1.1% (inactive)
same,nuclear beta-catenin stimulation,"[1]; stimulation, at 2 µM",0.8%
same,insulin secretion stimulation,[2],-3% (inactive)
same,viability decrease,[3],22.9% (inactive)
same,tube area decrease,[4],37.7% (inactive)
same,GLP1 secretion stimulation,[5],-0.9% (inactive)
same,inhibition of viability,[6],-9.7% (inactive)
same,viability decrease (inhibition),[7],79.9% (active)
same,viability decrease (inhibition),[8],11.6% (inactive)
same,inhibition,[9],-4.79% (inactive)
same,mean signal,[10],263 (inactive)
same,red/green cell ratio (normalised),[11],1.02 (inactive) and 0.85 (inactive)
same,normalised cell number,[11]; [18],1.41 and 1.02
same,normalised cell number,[11]; [19],1.44 and 0.87
same,z-score,[12]; [20],-0.31 (inactive) and 0.319 (inactive)
same,z-score,[12]; [21],0.135 and -0.219
same,remaining NAD,[13],10 nM (inactive)
same,luciferase signal,[14],44 AU (inactive) and 204 AU (active)
same,log fold change Tl+ flux,[15],0.0174 (inactive)
same,log fold change Tl+ flux,[16],0.0356 (inactive)
same,log fold change Tl+ flux,[17],0.0459 (inactive)
CCCCNc1cc(C(=O)O)cc(S(N)(=O)=O)c1Oc1ccccc1,nuclear beta-catenin stimulation,[1]; at 10 µM,0.1% (inactive)
same,nuclear beta-catenin stimulation,"[1]; stimulation, at 2 µM",-0.1%
same,insulin secretion stimulation,[2],-0.7% (inactive)
same,viability decrease,[3],-57% (inactive)
same,tube area decrease,[4],3.7% (inactive)
same,GLP1 secretion stimulation,[5],-2.2% (inactive)
same,inhibition of viability,[6],2.63% (inactive)
same,viability decrease (inhibition),[7],2.4% (inactive)
same,viability decrease (inhibition),[8],-4.2% (inactive)
same,inhibition,[9],0% (inactive)
same,mean signal,[10],228 (inactive)
same,red/green cell ratio (normalised),[11],0.96 (inactive)
same,normalised cell number,[11]; [18],1.1
same,normalised cell number,[11]; [19],1.05
same,z-score,[12]; [20],-0.34 (inactive) and 0.797 (inactive) and -0.227 (inactive)
same,z-score,[12]; [21],-0.392 and -0.0528 and -1.25
same,remaining NAD,[13],10 nM (inactive)
same,luciferase signal,[14],32 AU (inactive)
same,log fold change Tl+ flux,[15],0.0239 (inactive)
same,log fold change Tl+ flux,[16],-0.0436 (inactive)
same,log fold change Tl+ flux,[17],-0.0452 (inactive)
